# Shown are actives, neighbours in structure and some others; about 0.23% of the full set was active somewhere.
# Bim-Bfl-1 = inhibitors of Bim binding to Bfl-1, primary screen, biochemical, multiplexed, bead-based flow cytometry | Bcl-2-related protein A1 (Homo sapiens), Q16548 | Bim-Bfl-1 binding inhibition | inhibition, % at 10 µM | 190,000 compounds, 0.12% hits | AID 1008, 2008;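 note: 0% = wells without compound plus tracer and 100% = blocker peptide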
# Bcl-B Bim block = inhibitors of Bim-Bcl-B binding, primary screen, biochemical, multiplexed, human Bcl-2 family; Bcl-2-like protein 10 (Homo sapiens), Q9HD36; bead-based flow cytometry, Bim peptide-Bcl-B binding; inhibition, % at 10 µM; 190,000 compounds, 0.073% hits;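 note: 0% = tracer peptide without compound and 100% = reference inhibitor peptide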
# Phagocytosis inh = inhibitors of macrophage phagocytosis, primary screen, imaging, J774A.1 cells, IgG beads; J774A.1 macrophage IgG-bead phagocytosis; inhibition, % at 5 µM; 110,000 compounds, 0.07% hits; AID 1029, 2008;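 active = inhibition above the mean of the plate negative controls plus 5 SD, cut at about 13% in these data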;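 note: phagocytic index as fraction of beads internalized from green versus red external bead signal; plate controls were DMSO negative control for no effect and cytochalasin-D positive control for full effect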
# Bcl-2 Bim block = inhibitors of Bim-Bcl-2 binding, primary screen, biochemical, multiplexed, human Bcl-2 family; Bead-based flow cytometry, Bim peptide-Bcl-2 binding; inhibition, % at 10 µM; 190,000 compounds, 0.06% hits; in the data active = inhibition above about 40%;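 note: 0% = no compound wells with probe peptide and 100% = reference peptide inhibitor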
# Target sequence (P10415 whole entry, looked up): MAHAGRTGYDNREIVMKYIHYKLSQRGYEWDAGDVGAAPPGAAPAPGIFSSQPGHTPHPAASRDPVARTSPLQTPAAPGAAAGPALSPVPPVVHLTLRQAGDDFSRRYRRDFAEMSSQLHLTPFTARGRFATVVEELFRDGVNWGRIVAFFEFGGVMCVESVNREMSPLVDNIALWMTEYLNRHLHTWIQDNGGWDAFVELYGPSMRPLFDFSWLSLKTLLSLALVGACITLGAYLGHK
# Bcl-W Bim block = inhibitors of Bim binding to Bcl-W, primary screen, biochemical, multiplexed, bead-based flow cytometry; Bcl-2-like protein 2 (Homo sapiens), Q92843; Bim peptide-Bcl-W binding; inhibition, % at 10 µM; 190,000 compounds, 0.02% hits;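 note: 0% = bound tracer without compound and 100% = peptide blocker; higher means less fluorescent Bim peptide bound to Bcl-W beads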
# Target sequence (Q92843 whole entry, looked up): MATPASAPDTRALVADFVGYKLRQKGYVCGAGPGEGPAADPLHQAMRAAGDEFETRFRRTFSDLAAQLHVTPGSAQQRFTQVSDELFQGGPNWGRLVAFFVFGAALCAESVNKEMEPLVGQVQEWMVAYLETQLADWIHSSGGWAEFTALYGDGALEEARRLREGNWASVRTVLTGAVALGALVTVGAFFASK
# Bim-Bcl-XL = inhibitors of Bim-Bcl-XL binding, primary screen, biochemical, multiplexed, bead flow cytometry, human Bcl-XL. Bcl-2-like protein 1 (Homo sapiens), Q07817. Bim peptide-Bcl-XL binding, fluorescence. inhibition, % at 10 µM. 190,000 compounds, 0.04% hits
# * hit, by the source's call; · = no result shown; + = active, no number; [ ] = dose if it differs, or a comment. Cut-off read from the data, not from the text of the source, unless noted: active = inhibition above about 40%.
SMILES,Bim-Bfl-1,Bcl-B Bim block,Phagocytosis inh,Bcl-2 Bim block,Bcl-W Bim block,Bim-Bcl-XL
Cc1ccc(NC(=O)CC2C(=O)N(Cc3ccccc3)C(=S)N2NC(=O)c2ccccc2)c(C)c1 (stereo unspecified),-10,-12,-8,-12,-7,-8
CCCc1ncc(C(O)c2ccccc2OC)n1C (stereo unspecified),-2,-10,·,-6,1,1
COc1ccc(NC(=O)CCCSc2ccccc2)cc1,-3,-4,·,-3,0,-2
CC(C)(CO)NCC(O)Cn1cc(C=O)c2ccccc21 (stereo unspecified),-3,-4,·,-2,-1,-5
CC(C)c1ccc(S(=O)(=O)/N=C2/C=C(Sc3ncn[nH]3)C(=O)c3ccccc32)cc1,33,28,0,22,21,29
Cc1ccc2nc(/C(C#N)=C\c3ccc([N+](=O)[O-])o3)[nH]c2c1,1,0,33*[fluoresces],0,1,0
CCOc1cc2c(C#N)c(N3CCCCC3)nc(N)c2c(N)n1,-10,-6,0,-9,0,-9
CNc1ccc(Br)cc(C(=O)/C=C/c2cc(OC)ccc2OC)c1=O,42*,-21,·,25,22,26
C=CSc1sc(Cl)c(N2CCOCC2)c1[N+](=O)[O-],-3,-6,·,-3,-1,-3
CC1(C)CC(c2nc(-c3ccc([N+](=O)[O-])cc3)cs2)CCO1 (stereo unspecified),-4,-6,·,0,1,0
Cc1ccccc1-n1c(SCc2cc(=O)n3ccccc3n2)nc2[nH]ncc2c1=O,-20,-12,-1,-10,-2,-13
COc1ccc2c(CC(=O)Nc3ccc(OC)nc3)coc2c1,-7,-5,·,-3,-1,0
Cc1ccc(C(=O)NCCNS(C)(=O)=O)cc1,-8,-9,·,-5,-2,-4
COc1ccc2cc(CN(CCc3ccccc3)Cc3nnnn3CC3CCCO3)c(=O)[nH]c2c1 (stereo unspecified),44*,21,1,31,25,42*
CC(=O)Nc1ccc(NC2=C(Cl)C(=O)c3ccccc3C2=O)cc1,35,-57,·,4,9,-5
CN(C)c1ccc(NC2=C(Cl)C(=O)c3ccccc3C2=O)cc1,71*,-2,-10,28,48*,9
CC(=O)c1ccc(N2CCN(C(=O)c3ccco3)CC2)c(F)c1,-15,-6,+,-6,-1,-6
CCn1c(C)nc2cc(C(=O)N/N=C/c3cccc(OC)c3O)ccc21,-7,-4,·,-1,-2,0
CS(=O)(=O)Nc1ccc(C(=O)Nc2cccc([N+](=O)[O-])c2)cc1,6,7,·,1,2,2
CC(C)=CCN1CCN(Cc2cc(C(C)C)n[nH]2)CC1CCO (stereo unspecified),-5,-6,·,0,-3,-1
CCCCC1=NN2CCS(=O)(=O)N=C2S1,-4,-2,·,-5,0,0
O=C(NCCCn1cccn1)c1cc(COc2ccc(F)cc2Cl)on1,-7,-2,·,-4,-1,-2
CNC(=O)/C(C#N)=C/c1ccc(-c2ccccc2[N+](=O)[O-])o1,2,0,·,1,6,5
CN1CCN(S(=O)(=O)c2ccc(N3CCc4ccccc4C3)nc2)CC1,-3,-1,·,-1,2,0
CCN(CC)S(=O)(=O)c1cccc(C(=O)N/N=C/c2ccc(O)c(O)c2O)c1,37,43*,-2,33,38,54*
SMILES,Bim-Bfl-1,Bcl-B Bim block,Phagocytosis inh,Bcl-2 Bim block,Bcl-W Bim block,Bim-Bcl-XL
CCOC(=O)c1c(NC(=O)COc2ncnc3ccccc23)sc(C(C)=O)c1C,-3,-5,-5,-4,-6,-4
CC(C)(C)c1cc[n+](CC(=O)Nc2cc(C(F)(F)F)ccc2N2CCOCC2)cc1,-7,-5,·,-5,-4,-3
Cc1nc2ccccc2n1C1CCN(CC(=O)NCc2ccc(F)cc2)CC1,30,64*,·,59*,1,1
CC(C)(C)c1cc(S(=O)(=O)CCc2ccccn2)cc(C(C)(C)C)c1F,-5,0,153*,-2,-2,0
CNC(=S)N(Cc1cccs1)Cc1cc2ccc(OC)cc2[nH]c1=O,47*,29,-10,30,26,35
COc1ccc(CC(=O)OCC(=O)NCc2ccccc2Cl)cc1,-4,-2,·,0,0,0
COc1ccccc1NC(C)=O,3,-21,-1,0,-5,15
COc1ccc(C(=O)N/N=C/c2ccc(OC)c(CN3CCc4cc(OC)c(OC)cc4C3C)c2)cc1 (stereo unspecified),-4,-2,·,-1,0,-7
O=C1c2ccccc2C(=O)c2cc(S(=O)(=O)Nc3ccccc3)ccc21,-1,41*,-14,0,-5,-6
COc1cccc(C(=O)/C=C/Nc2ccc(S(=O)(=O)Nc3onc(C)c3C)cc2)c1,53*,78*,-11,82*,17,3
CCOc1cc(S(=O)(=O)Nc2ccc(Cl)cn2)ccc1F,-12,-6,1,-5,0,-10
CCn1c(C)nc2cc(C(=O)N/N=C/c3ccc(O)c(O)c3O)ccc21,52*,9,·,34,38,13
COc1ccc(CN(C)CC(=O)NC(C)c2ccccc2)c(OC)c1 (stereo unspecified),56*,60*,·,62*,39,30
c1coc(C2Nc3cccc4cccc(c34)N2)c1,42*,4,-3,16,36,11
C=CCNS(=O)(=O)c1nc(C)c(Cl)c(C)c1C#N,-6,-10,27*,-8,5,2
CC(=O)c1cc(F)c(N2CCN(C(=O)c3ccco3)CC2)cc1C,-3,0,1,-3,-2,6
Cc1ccc(C(=O)N/N=C2/NC(=O)CC(C(=O)Nc3ccccc3)S2)cc1 (stereo unspecified),28,26,-7,26,28,40*
CCOc1ccccc1/C=N/NC(=O)c1cccc(S(=O)(=O)N(CC)CC)c1,-3,-4,·,-4,-3,-2
Cc1ccccc1-n1c(SCc2cccc(F)c2)nc2[nH]ncc2c1=O,44*,11,·,25,25,39
O=C(NCc1cccnc1)Nc1cccc(NC(=O)NCc2cccnc2)c1,-10,-11,90*,-10,2,-12

# Bioassay records (PubChem BioAssay)
